Data from PubChem BioAssay (EPA / NIEHS).
Several values for one entry are separate records, joined by “and”; a condition that tells them apart may be missing. Identical values can stand only once. Some structures have more than one record in an assay (separate samples or runs), and their calls can disagree. Activity calls are given as the source filed them. The calls were made as follows: active = hit-call score of the fitted dose curve at least 0.9, where 1 is the maximum; inactive = score below 0.9.

Test: ATG_CMV_CIS: Attagene CIS-FACTORIAL HepG2 Assay for human CMV (Internal Marker) (AID 2282928);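 also: endpoint acts as a background internal control marker rather than a target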
Details: HepG2 CMV promoter reporter, transcription factor profiling; actives raise or lower the signal
In short: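 Readout: fluorescent reporter cDNA fragments separated by capillary electrophoresis after RT-PCR and HpaI cut. Cells: HepG2 carrying transfected cis-promoter reporter constructs, dosed 24 h. Endpoint serves as background internal-marker control, fit bidirectionally versus DMSO.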
With `CCCCCCCCCC[N+](C)(C)CCCCCCCCCC` the AC50 was 179 µM (active). For `CCC(=O)O[C@H]1CC[C@H]2[C@@H]3CCC4=CC(=O)CC[C@]4(C)[C@H]3CC[C@]12C`, the AC50 was 72.9 µM (active) and 100 µM (active) and the outcome was “inactive”. For `COc1ccc(O)c(C(C)(C)C)c1`, the AC50 was 83.1 µM (active). With `CC1=C2C[C@H]3[C@@H](CC=C4C[C@@H](O)CC[C@@]43C)[C@@H]2CC[C@]12O[C@@H]1C[C@H](C)CN[C@H]1[C@H]2C` the outcome was “inactive”. In the case of `O=C(N[C@H]1CN2CCC1CC2)c1cc2ccoc2cn1`, the outcome is reported as “inactive”. With `NS(=O)(=O)C(F)(F)C(F)(F)C(F)(F)C(F)(F)C(F)(F)C(F)(F)C(F)(F)C(F)(F)F` the AC50 was 40.4 µM (active) and 227 µM (active) and 21.6 µM (active). For `Oc1ccc(C(c2ccc(O)cc2)(C(F)(F)F)C(F)(F)F)cc1`, the AC50 was 7.18 µM (active) and 8.05 µM (active) and the outcome was “inactive”. For `ClC(Cl)=C(c1ccc(Cl)cc1)c1ccc(Cl)cc1`, the AC50 was 57.2 µM (active) [middle of 4 runs]. With `C[C@]12CCC(=O)C=C1CC[C@@H]1[C@@H]2CC[C@@]2(C)[C@H]1CC[C@]2(C)O` the outcome was “inactive”. In the case of `CCCN(CCC)N=O`, the outcome is reported as “inactive”. In the case of `CC(C)(c1ccccc1)c1ccc(O)cc1`, the AC50 is reported as 23.8 µM (active) and 38.4 µM (active) and 43 µM (active) and the outcome is reported as “inactive”. In the case of `Cc1cc2c3c(c1)C(c1ccccc1)=N[C@@H](NC(=O)c1ccncc1)C(=O)N3CC2`, the AC50 is reported as 100 µM (active). For `CC(C)(O)C(=O)Nc1ccc([N+](=O)[O-])c(C(F)(F)F)c1`, the outcome was “inactive”. For `CCCCCCOC(=O)c1ccccc1C(=O)OCCCCCC`, the outcome was “inactive”. For `N#Cc1ccc(N(CC(N)=O)CC(F)(F)F)cc1C(F)(F)F`, the outcome was “inactive”. In the case of `Clc1ccc(Cl)cc1`, the outcome is reported as “inactive”. For `Clc1ccc(C(c2ccccc2Cl)C(Cl)(Cl)Cl)cc1` (configuration not stated), the AC50 was 37.5 µM (active) [middle of 4 runs]. In the case of `c1cc2ccc3cccc4ccc(c1)c2c34`, the outcome is reported as “inactive”.

Test: ATG_DR4_LXR_CIS: Attagene CIS-FACTORIAL HepG2 Assay for human Liver X Receptor (LXR), DR4 submotif (AID 2282929)
Details: HepG2 Attagene DR4 cis-reporter, mRNA transcription; actives raise or lower the signal
In short: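 HepG2, transient MRTU transfection, cis-element (DR4) promoter; 24 h compound exposure; total RNA → oligo(dT) RT → PCR → 6-FAM primer extension → HpaI cut → CE. Gain/loss vs DMSO, bidirectional fit.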
With `C[C@]12CCC(=O)C=C1CC[C@@H]1[C@@H]2CC[C@]2(C)C(=O)CC[C@@H]12` the AC50 was 161 µM (active) and 167 µM (active) and the outcome was “inactive”. With `O=S(=O)(O)C(F)(F)C(F)(F)C(F)(F)C(F)(F)C(F)(F)C(F)(F)F` the outcome was “inactive”. With `CCOP(=S)(OCC)SCSC(C)(C)C` the AC50 was 10.6 µM (active) and the outcome was “inactive”. For `O=C(NC(=O)c1cc(F)c(F)cc1Cl)Nc1cc(F)ccc1N1CCC(C(=O)O)CC1`, the outcome was “inactive”. With `CC(c1ccc(O)cc1)(c1ccc(O)cc1)c1ccc(O)cc1` the AC50 was 7.38 µM (active). In the case of `ClC1=C(Cl)[C@]2(Cl)[C@@H]3[C@@H](Cl)[C@H]4O[C@H]4[C@@H]3C1(Cl)C2(Cl)Cl`, the AC50 is reported as 8.22 µM (active). For `Cc1ccccc1[N+](=O)[O-]`, the outcome was “inactive”. In the case of `ClC1=C(Cl)[C@]2(Cl)[C@@H]3[C@H]4C[C@H]([C@@H]5O[C@H]45)[C@@H]3[C@@]1(Cl)C2(Cl)Cl`, the AC50 is reported as 5.08 µM (active). With `Oc1c(Cl)c(Cl)c(Cl)c(Cl)c1Cl` the AC50 was 31.6 µM (active) and 34.8 µM (active) and the outcome was “inactive”. For `CCCCCCCCCc1ccc(O)cc1`, the AC50 was 30.2 µM (active) and 11.1 µM (active) and the outcome was “inactive”. With `O=S(=O)(O)C(F)(F)C(F)(F)C(F)(F)C(F)(F)F` the outcome was “inactive”. For `Cc1cc(-c2ccc(N)c(C)c2)ccc1N`, the outcome was “inactive”. In the case of `CC#Cc1cc(C)nc(Nc2ccccc2)n1`, the AC50 is reported as 75 µM (active). For `O=C(O)C(F)(F)C(F)(F)C(F)(F)C(F)(F)C(F)(F)C(F)(F)C(F)(F)C(F)(F)F`, the AC50 was 81.9 µM (active) and 50 µM (active) and the outcome was “inactive”. For `O=C(O)C(F)(F)C(F)(F)C(F)(F)C(F)(F)C(F)(F)C(F)(F)C(F)(F)C(F)(F)C(F)(F)F`, the AC50 was 27.3 µM (active) and 23.9 µM (active) and 13.3 µM (active). With `CCCCCCCCCC[N+](C)(C)CCCCCCCCCC` the AC50 was 6.09 µM (active). For `CCC(=O)O[C@H]1CC[C@H]2[C@@H]3CCC4=CC(=O)CC[C@]4(C)[C@H]3CC[C@]12C`, the AC50 was 170 µM (active) and 169 µM (active) and 162 µM (active) and the outcome was “inactive”. With `COc1ccc(O)c(C(C)(C)C)c1` the outcome was “inactive”. For `CC1=C2C[C@H]3[C@@H](CC=C4C[C@@H](O)CC[C@@]43C)[C@@H]2CC[C@]12O[C@@H]1C[C@H](C)CN[C@H]1[C@H]2C`, the AC50 was 13.3 µM (active). With `O=C(N[C@H]1CN2CCC1CC2)c1cc2ccoc2cn1` the outcome was “inactive”.
